What all share (assay): DAPPL (digital affinity profiling via proximity ligation, sequencing); 10 mM Tris-HCl pH 7.5, 50 mM NaCl, 1 mM DTT, 4% glycerol, room temperature, 30 min; GST-TFs on glutathione beads, 16-mer random dsDNA library, 0.1% formaldehyde crosslink after washing; high values mean tight binding
Holding throughout (details): protein: recombinant; tags: N-terminal GST; dsDNA, one strand shown

The target of one assay is T1, FLI1 (Homo sapiens, UniProt Q01543 1-452).
T1 sequence: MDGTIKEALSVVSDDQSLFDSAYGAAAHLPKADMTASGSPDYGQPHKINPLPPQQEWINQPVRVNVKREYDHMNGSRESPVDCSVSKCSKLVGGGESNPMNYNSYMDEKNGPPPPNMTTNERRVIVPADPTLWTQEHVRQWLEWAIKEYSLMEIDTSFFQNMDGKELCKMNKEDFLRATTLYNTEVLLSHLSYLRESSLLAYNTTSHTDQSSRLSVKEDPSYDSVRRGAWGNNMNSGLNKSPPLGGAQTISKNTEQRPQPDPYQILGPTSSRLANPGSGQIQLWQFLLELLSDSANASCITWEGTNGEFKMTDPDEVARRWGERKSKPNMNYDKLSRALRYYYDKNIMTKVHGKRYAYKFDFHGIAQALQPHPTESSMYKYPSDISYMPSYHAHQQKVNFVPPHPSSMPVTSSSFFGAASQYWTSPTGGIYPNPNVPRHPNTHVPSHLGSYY
Put shortly:
(§1)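 Sequencing on an Illumina NextSeq500 followed washing, crosslinking with 0.1% formaldehyde, proximity ligation (BsaI/T4 ligase, 1 h, 37 °C) and PCR amplification of pools that had been incubated for 30 min at room temperature with 200 nmole of a random double-stranded 16-mer DNA library in Tris/NaCl/DTT/glycerol buffer. Each pool held DNA-barcoded human transcription factors, expressed in yeast as GST fusions and captured on glutathione beads, plus a tag-only sample. Binding signal is a hexamer's read frequency for a factor divided by its frequency in the tag-only sample.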

For another assay, the target named is T2, ELK1 (Homo sapiens, UniProt P19419 1-428).
T2 sequence: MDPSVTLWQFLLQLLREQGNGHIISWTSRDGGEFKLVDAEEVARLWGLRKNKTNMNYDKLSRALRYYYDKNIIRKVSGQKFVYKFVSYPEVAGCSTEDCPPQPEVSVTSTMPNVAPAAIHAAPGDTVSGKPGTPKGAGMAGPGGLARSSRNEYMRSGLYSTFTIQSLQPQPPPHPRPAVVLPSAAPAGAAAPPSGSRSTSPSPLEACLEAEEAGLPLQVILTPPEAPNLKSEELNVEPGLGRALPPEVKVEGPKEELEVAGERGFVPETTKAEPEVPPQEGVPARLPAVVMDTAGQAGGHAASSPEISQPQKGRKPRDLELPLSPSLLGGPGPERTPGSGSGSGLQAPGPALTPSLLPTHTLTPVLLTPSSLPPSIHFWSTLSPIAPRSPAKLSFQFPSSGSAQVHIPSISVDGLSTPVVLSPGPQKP
In outline:
as §1

The target in a further assay is T3, GABPA (Homo sapiens, UniProt Q06546 1-454).
T3 sequence: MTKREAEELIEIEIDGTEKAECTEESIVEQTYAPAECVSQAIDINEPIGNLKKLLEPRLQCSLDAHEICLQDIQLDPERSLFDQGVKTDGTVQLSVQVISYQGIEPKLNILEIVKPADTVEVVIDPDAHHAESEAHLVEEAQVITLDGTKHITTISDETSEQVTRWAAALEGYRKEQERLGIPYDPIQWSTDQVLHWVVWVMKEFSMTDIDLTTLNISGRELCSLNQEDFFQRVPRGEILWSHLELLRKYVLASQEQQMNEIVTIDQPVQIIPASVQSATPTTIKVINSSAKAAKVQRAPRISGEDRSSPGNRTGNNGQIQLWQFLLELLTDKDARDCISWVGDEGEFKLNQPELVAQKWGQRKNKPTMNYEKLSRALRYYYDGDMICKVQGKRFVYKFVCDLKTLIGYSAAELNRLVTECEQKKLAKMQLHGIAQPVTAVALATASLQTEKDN
In outline: as §1

The target in another assay is T4, ERG (Homo sapiens, UniProt P11308 1-479).
T4 sequence: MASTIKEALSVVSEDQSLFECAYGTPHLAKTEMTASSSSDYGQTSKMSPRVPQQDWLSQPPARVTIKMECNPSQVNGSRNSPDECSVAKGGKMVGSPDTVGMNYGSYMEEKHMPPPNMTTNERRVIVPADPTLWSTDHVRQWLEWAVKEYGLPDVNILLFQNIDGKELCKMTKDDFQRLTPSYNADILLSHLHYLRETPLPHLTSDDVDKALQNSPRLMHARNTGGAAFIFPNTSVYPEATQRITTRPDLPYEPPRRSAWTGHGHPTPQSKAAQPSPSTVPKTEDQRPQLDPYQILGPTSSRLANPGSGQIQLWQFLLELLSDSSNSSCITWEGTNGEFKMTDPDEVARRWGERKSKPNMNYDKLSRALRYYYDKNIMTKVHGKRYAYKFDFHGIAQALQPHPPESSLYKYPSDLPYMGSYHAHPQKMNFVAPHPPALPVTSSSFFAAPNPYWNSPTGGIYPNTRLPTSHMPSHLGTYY
In outline:
as §1

Another assay has as its target ELF1 (Homo sapiens, UniProt P32519 1-619). In outline: as §1
The target of the next assay is SPIB (Homo sapiens, UniProt Q01892 1-262). Put shortly: as §1
SPIB, sequence (Q01892 whole entry): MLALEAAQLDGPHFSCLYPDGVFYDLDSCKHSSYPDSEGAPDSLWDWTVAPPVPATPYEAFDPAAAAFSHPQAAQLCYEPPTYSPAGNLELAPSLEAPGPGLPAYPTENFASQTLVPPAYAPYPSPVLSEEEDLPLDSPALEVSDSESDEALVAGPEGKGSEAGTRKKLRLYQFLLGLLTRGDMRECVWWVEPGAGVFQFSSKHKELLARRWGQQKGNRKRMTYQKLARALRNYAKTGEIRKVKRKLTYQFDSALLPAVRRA
Another assay deals with T5, ELK3 (Homo sapiens, UniProt P41970 1-407).
T5 sequence: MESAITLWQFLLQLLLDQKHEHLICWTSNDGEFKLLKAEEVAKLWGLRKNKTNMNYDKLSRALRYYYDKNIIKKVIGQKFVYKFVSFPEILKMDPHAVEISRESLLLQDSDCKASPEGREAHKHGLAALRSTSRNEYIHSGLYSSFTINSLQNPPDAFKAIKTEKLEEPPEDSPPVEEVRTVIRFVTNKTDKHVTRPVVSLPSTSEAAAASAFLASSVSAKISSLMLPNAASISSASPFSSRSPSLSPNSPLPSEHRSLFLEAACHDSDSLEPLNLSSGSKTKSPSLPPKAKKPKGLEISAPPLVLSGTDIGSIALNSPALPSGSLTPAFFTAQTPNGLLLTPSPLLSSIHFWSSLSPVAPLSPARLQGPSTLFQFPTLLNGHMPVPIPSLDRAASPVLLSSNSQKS
In outline: as §1

Another assay concerns the target T6, FEV (Homo sapiens, UniProt Q99581 1-238).
T6 sequence: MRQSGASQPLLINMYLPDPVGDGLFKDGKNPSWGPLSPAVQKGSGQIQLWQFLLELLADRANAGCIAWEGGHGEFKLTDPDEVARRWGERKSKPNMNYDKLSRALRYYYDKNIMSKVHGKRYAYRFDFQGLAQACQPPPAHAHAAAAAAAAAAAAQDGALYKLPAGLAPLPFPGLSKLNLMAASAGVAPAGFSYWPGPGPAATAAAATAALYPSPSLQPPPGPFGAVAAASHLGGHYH
Put shortly:
as §1

A further assay has as its target ETV5 (Homo sapiens, UniProt P41161 1-510). Put shortly:
as §1

The target of the next assay is T7, SPIC (Homo sapiens, UniProt Q8N5J4 1-248).
T7 sequence: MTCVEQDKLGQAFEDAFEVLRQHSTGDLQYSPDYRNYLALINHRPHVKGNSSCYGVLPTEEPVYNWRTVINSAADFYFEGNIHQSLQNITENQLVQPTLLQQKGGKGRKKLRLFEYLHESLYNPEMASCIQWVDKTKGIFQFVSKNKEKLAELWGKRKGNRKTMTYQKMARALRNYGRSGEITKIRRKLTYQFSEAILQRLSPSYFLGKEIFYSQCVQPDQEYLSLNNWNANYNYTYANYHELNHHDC
Put shortly:
as §1

The target of another assay is ELF4 (Homo sapiens, UniProt Q99607 1-663). Put shortly: as §1
ELF4, sequence (Q99607 whole entry): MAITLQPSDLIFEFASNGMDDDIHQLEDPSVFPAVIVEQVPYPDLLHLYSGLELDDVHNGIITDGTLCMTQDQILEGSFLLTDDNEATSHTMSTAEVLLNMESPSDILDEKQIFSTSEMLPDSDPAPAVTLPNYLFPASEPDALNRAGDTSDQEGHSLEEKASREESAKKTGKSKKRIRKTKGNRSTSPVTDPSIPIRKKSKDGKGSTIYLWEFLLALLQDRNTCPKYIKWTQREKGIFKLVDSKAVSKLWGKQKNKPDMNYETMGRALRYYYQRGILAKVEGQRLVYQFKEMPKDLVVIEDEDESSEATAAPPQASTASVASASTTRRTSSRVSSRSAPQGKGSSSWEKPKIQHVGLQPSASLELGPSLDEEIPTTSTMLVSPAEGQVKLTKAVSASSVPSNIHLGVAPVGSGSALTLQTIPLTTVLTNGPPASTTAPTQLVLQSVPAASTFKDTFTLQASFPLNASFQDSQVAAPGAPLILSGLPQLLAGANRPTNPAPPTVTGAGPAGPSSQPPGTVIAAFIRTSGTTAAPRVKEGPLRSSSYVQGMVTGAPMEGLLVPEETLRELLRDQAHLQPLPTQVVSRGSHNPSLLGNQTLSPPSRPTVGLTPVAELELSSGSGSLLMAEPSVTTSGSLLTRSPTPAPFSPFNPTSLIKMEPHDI
The target of the next assay is T8, ELK4 (Homo sapiens, UniProt P28324-2 1-405).
T8 sequence: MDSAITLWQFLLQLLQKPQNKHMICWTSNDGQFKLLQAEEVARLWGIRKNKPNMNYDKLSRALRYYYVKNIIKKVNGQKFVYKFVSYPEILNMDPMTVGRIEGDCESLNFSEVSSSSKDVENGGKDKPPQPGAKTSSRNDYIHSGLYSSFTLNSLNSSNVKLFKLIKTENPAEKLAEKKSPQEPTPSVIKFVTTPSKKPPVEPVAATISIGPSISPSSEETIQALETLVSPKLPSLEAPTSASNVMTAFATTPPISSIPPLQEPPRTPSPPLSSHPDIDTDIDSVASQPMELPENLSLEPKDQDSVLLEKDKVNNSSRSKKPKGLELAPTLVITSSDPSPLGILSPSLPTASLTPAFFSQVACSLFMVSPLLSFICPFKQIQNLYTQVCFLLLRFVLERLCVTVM
In outline:
as §1

For the next assay, the target named is T9, ETV2 (Homo sapiens, UniProt O00321 1-342).
T9 sequence: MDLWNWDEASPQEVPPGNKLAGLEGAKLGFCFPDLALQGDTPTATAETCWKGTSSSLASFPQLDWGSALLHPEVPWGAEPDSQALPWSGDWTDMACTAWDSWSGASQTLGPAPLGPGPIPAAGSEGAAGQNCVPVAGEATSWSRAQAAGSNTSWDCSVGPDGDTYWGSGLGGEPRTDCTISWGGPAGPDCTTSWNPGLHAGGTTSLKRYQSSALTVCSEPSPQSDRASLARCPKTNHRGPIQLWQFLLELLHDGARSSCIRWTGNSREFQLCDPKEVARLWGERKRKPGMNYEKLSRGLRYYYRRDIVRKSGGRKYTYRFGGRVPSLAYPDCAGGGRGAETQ
In outline:
as §1

A further assay deals with T10, ELF3 (Homo sapiens, UniProt P78545 1-371).
T10 sequence: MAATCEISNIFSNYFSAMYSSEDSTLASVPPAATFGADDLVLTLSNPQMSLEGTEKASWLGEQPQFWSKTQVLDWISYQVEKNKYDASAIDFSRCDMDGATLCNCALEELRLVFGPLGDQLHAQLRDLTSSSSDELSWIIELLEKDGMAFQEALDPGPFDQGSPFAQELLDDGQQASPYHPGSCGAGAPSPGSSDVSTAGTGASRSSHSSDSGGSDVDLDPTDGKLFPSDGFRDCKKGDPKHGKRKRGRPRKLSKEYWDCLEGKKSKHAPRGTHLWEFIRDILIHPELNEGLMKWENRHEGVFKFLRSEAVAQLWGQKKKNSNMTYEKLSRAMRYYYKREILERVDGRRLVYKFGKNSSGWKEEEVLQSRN
Put shortly:
as §1

The target in a further assay is T11, EHF (Homo sapiens, UniProt Q9NZC4 1-300).
T11 sequence: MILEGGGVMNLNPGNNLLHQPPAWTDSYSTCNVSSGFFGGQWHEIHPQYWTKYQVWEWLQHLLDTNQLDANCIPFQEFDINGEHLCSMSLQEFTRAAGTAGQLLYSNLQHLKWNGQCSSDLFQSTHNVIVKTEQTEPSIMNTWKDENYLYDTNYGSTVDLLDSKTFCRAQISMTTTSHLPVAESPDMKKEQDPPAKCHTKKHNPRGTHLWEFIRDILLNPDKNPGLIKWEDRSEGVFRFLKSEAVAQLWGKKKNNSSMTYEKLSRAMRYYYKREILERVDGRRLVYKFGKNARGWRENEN
Put shortly: as §1

The target in the next assay is ETV1 (Homo sapiens, UniProt P50549 1-477). In outline: as §1
ETV1, sequence (P50549 whole entry): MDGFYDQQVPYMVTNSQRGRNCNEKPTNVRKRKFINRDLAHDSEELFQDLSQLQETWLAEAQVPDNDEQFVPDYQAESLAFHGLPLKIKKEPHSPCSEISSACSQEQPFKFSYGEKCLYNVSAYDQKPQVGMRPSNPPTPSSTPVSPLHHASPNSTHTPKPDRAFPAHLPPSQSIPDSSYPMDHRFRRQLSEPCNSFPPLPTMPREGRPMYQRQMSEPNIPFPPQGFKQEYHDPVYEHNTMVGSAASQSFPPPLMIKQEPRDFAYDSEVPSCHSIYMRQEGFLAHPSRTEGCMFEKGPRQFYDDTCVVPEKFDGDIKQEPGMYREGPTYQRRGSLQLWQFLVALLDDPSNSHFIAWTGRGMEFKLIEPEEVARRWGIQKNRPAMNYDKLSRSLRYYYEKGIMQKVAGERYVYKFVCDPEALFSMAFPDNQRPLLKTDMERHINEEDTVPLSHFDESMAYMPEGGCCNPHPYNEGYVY

ELF1, sequence (P32519 whole entry): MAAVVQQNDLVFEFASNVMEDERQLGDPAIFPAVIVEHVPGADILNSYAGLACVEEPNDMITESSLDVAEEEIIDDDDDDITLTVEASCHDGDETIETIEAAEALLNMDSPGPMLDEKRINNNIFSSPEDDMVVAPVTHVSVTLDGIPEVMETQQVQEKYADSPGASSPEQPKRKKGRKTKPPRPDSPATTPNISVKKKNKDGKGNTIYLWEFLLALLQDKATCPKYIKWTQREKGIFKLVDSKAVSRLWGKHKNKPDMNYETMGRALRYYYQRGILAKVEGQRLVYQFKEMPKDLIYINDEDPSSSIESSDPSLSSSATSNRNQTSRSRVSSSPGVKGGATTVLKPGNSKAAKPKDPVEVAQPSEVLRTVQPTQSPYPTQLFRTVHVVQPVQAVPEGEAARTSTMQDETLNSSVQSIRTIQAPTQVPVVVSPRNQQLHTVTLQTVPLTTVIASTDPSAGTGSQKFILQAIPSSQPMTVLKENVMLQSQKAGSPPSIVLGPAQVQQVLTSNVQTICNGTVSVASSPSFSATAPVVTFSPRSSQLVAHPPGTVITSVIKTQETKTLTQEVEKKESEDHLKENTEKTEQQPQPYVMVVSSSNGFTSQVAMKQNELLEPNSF
ETV5, sequence (P41161 whole entry): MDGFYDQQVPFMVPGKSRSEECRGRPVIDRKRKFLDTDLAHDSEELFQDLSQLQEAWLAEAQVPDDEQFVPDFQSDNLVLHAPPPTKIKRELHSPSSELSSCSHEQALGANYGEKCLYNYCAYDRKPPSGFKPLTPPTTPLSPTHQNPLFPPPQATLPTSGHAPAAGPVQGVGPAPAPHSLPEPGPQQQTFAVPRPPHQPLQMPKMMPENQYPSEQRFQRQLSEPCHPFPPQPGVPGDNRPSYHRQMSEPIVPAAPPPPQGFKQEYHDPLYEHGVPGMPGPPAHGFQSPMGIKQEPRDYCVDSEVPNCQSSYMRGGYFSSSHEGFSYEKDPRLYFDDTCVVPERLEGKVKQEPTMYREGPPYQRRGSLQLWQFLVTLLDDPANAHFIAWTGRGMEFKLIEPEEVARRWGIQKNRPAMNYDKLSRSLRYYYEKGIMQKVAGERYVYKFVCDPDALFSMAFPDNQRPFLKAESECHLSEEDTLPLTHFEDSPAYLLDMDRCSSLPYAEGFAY

Regarding CTCAGG, the binding signal in the assay with FLI1 is 1.08 fold enrichment (6-mer frequency, TF over GST control); with ELK1, 1.13 fold enrichment (6-mer frequency, TF over GST control); with GABPA, 1.02 fold enrichment (6-mer frequency, TF over GST control); in the assay with ERG, 1.1 fold enrichment (6-mer frequency, TF over GST control); with ELF1, 1.08 fold enrichment (6-mer frequency, TF over GST control); with SPIB it was 1.11 fold enrichment (6-mer frequency, TF over GST control). The binding signal in the assay with ELK3 is 1.07 fold enrichment (6-mer frequency, TF over GST control); with FEV it was 1.09 fold enrichment (6-mer frequency, TF over GST control); with ETV5, 1.06 fold enrichment (6-mer frequency, TF over GST control); with SPIC, 1.06 fold enrichment (6-mer frequency, TF over GST control); with ELF4, 1.07 fold enrichment (6-mer frequency, TF over GST control); with ELK4, 1.05 fold enrichment (6-mer frequency, TF over GST control). The binding signal in the assay with ETV2 is 1.12 fold enrichment (6-mer frequency, TF over GST control); with ELF3 it was 1.15 fold enrichment (6-mer frequency, TF over GST control).

In the case of CGCTTG, the binding signal is 1.1 fold enrichment (6-mer frequency, TF over GST control) with FLI1; 1.14 fold enrichment (6-mer frequency, TF over GST control) with ELK1; 1.09 fold enrichment (6-mer frequency, TF over GST control) in the assay with GABPA; 1.05 fold enrichment (6-mer frequency, TF over GST control) in the assay with ERG; 1.07 fold enrichment (6-mer frequency, TF over GST control) with ELF1; 1.04 fold enrichment (6-mer frequency, TF over GST control) with EHF. For the same sequence, the binding signal is 1.25 fold enrichment (6-mer frequency, TF over GST control) with SPIB; 1.07 fold enrichment (6-mer frequency, TF over GST control) in the assay with ELK3; 1.08 fold enrichment (6-mer frequency, TF over GST control) with FEV; 1.06 fold enrichment (6-mer frequency, TF over GST control) in the assay with ETV5; 1.16 fold enrichment (6-mer frequency, TF over GST control) with SPIC; 1.01 fold enrichment (6-mer frequency, TF over GST control) with ELF4. Moreover, the binding signal with ELK4 was 1 fold enrichment (6-mer frequency, TF over GST control); with ETV2 it was 1.07 fold enrichment (6-mer frequency, TF over GST control); with ELF3, 1.2 fold enrichment (6-mer frequency, TF over GST control); with ETV1, 1.15 fold enrichment (6-mer frequency, TF over GST control).

For the origin of these results see PMC7862700, “An all-to-all approach to the identification of sequence-specific readers for epigenetic DNA modifications on cytosine”.
